Sampled rows, rich in hits. Any-hit rate of the full collection: about 1.1%.
MEP2 TOR yeast: alters MEP2-GFP fluorescence in TOR pathway yeast screen | S. cerevisiae MEP2-GFP strain, flow cytometry GFP, 3 h; 100% = DMSO control level | GFP response vs DMSO, % at 10 µM | actives 0.51% (n = 330,000);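 active = GFP response versus DMSO above a set limit, roughly screen mean plus 3 SD, cut at about 180% in these data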;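 also: median GFP fluorescence of the barcode-gated MEP2-GFP cells per well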
RPL19A-GFP yeast: modulators of TOR pathway RPL19A-GFP in S. cerevisiae; S. cerevisiae RPL19A-GFP strain, flow cytometry, 3 h; active compounds read low; AID 2025; percent response vs DMSO, % at 10 µM; actives 0.3% (n = 330,000);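 active = percent response vs DMSO below 50%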;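 also: median channel GFP fluorescence of the barcoded RPL19A-GFP strain; ratio of sample median GFP to plate DMSO average so 100% = DMSO; lower means less RPL19A-GFP as with rapamycin TOR inhibition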
LAP4-GFP MLPCN: modulators of TOR pathway LAP4-GFP in S. cerevisiae; S. cerevisiae LAP4-GFP multiplex, flow cytometry GFP, 3 h; median GFP as percent of DMSO wells; GFP response vs DMSO, % at 10 µM; actives 0.34% (n = 320,000); AID 2023;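 active = GFP response vs DMSO above a set limit, about the screen mean plus 3 SD, cut at about 150% in these data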
VLA-4 inh: inhibition in a human VLA-4 binding assay; VLA-4 expressing cells, ligand binding flow cytometry; inhibition, % (about 7 µM as worked out from the volumes in the protocol); actives 0.2% (n = 330,000); AID 2557; in the data active = inhibition above about 50%
Target sequence (P13612 whole entry, looked up): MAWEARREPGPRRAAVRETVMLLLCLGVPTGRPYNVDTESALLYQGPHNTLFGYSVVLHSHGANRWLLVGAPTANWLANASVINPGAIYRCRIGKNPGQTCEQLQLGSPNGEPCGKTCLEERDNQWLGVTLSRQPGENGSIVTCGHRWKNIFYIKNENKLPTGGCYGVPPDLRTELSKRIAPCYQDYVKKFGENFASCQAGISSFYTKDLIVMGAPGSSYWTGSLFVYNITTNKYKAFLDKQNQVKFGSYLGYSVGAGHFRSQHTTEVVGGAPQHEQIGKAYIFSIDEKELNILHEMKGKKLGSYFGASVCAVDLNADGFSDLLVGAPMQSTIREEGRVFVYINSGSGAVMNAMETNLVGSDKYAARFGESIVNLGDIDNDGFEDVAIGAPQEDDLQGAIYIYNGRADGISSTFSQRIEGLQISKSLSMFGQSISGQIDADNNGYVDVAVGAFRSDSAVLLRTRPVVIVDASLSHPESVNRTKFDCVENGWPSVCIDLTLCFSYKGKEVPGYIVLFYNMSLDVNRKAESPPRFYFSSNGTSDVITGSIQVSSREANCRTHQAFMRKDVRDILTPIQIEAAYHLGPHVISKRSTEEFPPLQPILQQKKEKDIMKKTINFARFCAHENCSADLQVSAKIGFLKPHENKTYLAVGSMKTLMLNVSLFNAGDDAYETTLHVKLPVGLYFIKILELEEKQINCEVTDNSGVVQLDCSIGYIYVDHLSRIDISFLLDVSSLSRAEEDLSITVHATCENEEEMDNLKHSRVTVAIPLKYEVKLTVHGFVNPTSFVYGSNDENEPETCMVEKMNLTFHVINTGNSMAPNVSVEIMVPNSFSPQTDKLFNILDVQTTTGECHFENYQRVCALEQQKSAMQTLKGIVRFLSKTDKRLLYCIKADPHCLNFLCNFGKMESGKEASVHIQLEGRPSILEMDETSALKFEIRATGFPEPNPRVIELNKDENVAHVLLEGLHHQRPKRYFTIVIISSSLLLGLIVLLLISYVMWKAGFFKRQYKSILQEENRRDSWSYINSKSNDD
CIT2 TOR yeast: alters CIT2-GFP fluorescence in TOR pathway yeast screen; actives 0.065% (n = 320,000); S. cerevisiae CIT2-GFP strain, flow cytometry, 3 h; 100 means same as DMSO wells; AID 2029; GFP response vs DMSO, % at 10 µM;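 active = GFP response relative to DMSO above a set limit, near the screen mean plus 3 SD, cut at about 150% in these data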;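 also: ratio of well median GFP fluorescence to mean of DMSO wells on the plate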
AGP1 TOR yeast: yeast TOR pathway AGP1-GFP modulation; S. cerevisiae AGP1-GFP multiplex flow cytometry, 3 h; GFP as percent of DMSO wells; GFP response vs DMSO, % at 10 µM; actives 0.02% (n = 320,000); AID 2066;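 active = GFP response relative to DMSO above a set limit, near screen average plus 3 SD, cut at about 150% in these data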;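 also: median GFP channel fluorescence of the gated AGP1 strain per well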
LAP4 cherry2: reconfirmed LAP4-GFP TOR pathway modulator in yeast; actives 20% (n = 590); S. cerevisiae LAP4-GFP strain, flow cytometry GFP, 3 h; AID 2621; GFP response vs DMSO, % at 10 µM; shares compounds with LAP4-GFP MLPCN;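 active = GFP signal as percent of the solvent control above about 150%, meaning raised reporter expression, limit read from the data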;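 also: ratio of well median GFP fluorescence to plate DMSO mean so 100% = DMSO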
MEP2-GFP pick2: second confirmation of modulators of TOR reporter MEP2-GFP in yeast; shares compounds with LAP4-GFP MLPCN; S. cerevisiae MEP2-GFP strain, flow cytometry GFP, 3 h; GFP response vs DMSO, % at 10 µM; actives 10% (n = 590);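 active = GFP signal above 150% of the solvent control wells, that is a rise of more than half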;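 also: median channel GFP fluorescence of all gated yeast cells per well; ratio of median GFP to plate DMSO average so 100% = DMSO level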
RPL19A GFP CP2: yeast RPL19A-GFP TOR reporter modulation, second cherry pick; GFP response vs DMSO, % at 10 µM; S. cerevisiae RPL19A-GFP strain, flow cytometry GFP, 3 h; active compounds read low; 100% means same as DMSO wells; actives 3% (n = 590); shares compounds with LAP4-GFP MLPCN;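 active = under 65% GFP response relative to DMSO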;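 also: median GFP channel fluorescence per well over the all cells gate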
CIT2 GFP CP2: reconfirmed modulator of CIT2-GFP TOR reporter in yeast | actives 8% (n = 590) | shares compounds with LAP4-GFP MLPCN | GFP response vs DMSO, % at 10 µM | S. cerevisiae CIT2-GFP strain, flow cytometry GFP, 3 h; DMSO control wells read 100%;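 active = GFP response vs DMSO above about 150%, limit read from the data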;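 also: median green fluorescence per well over all gated yeast cells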
AGP1 GFP CP2: second confirmation of modulators of TOR reporter AGP1-GFP in yeast; shares compounds with LAP4-GFP MLPCN; S. cerevisiae AGP1-GFP strain, flow cytometry GFP, 3 h; percent response vs DMSO, % at 10 µM; 590 tested, under 10 active; AID 2643;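 active = over 150 percent of DMSO response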;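 also: median GFP channel fluorescence over all cells without mother daughter split; sample median GFP divided by mean DMSO control so 100% equals DMSO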
Yeast autofluor: yeast s288c autofluorescence artifact, counter-screen | shares compounds with LAP4-GFP MLPCN | S. cerevisiae s288c, 520 nm autofluorescence, flow cytometry, 3 h; active compounds read high; zero means same as solvent-only cells | fluorescence change (kMESF span) at 33 µM | 610 tested, under 10 active | AID 2757;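 active = fluorescence span over the dose series, or activity score, above about 33, limit read from the data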
s288c autofl DR: TOR screen hit shows autofluorescence in yeast s288c | shares compounds with LAP4-GFP MLPCN | S. cerevisiae s288c parental, compound autofluorescence, flow cytometry, 3 h | fluorescence change (span) at 33 µM | 110 tested, under 10 active | AID 488829;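 active = fluorescence change span, or the activity score built from it, above 25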
TORC1 bypass gr: compounds blocking wildtype yeast growth but not TORC1 bypass cells; 120 tested, under 10 active; shares compounds with LAP4-GFP MLPCN; growth rating (0-3) at 30 µM; S. cerevisiae BY4741 spot growth rating, 48-72 h; active compounds read low; AID 504456;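 active = growth rating at most 1 for wild type yeast while the TORC1 bypass strain still grows fully, rated 3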
Numbers without * were called inactive; i = inactive; ? = inconclusive; / = no result given; [ ] = dose if it differs, or a comment.

SMILES | MEP2 TOR yeast | RPL19A-GFP yeast | LAP4-GFP MLPCN | VLA-4 inh | CIT2 TOR yeast | AGP1 TOR yeast | LAP4 cherry2 | MEP2-GFP pick2 | RPL19A GFP CP2 | CIT2 GFP CP2 | AGP1 GFP CP2 | Yeast autofluor | others
O=CNCCCc1nc2ccccc2n1CCc1ccccc1 | 113 | 108 | 95 | 8 | 100 | 99 | / | / | / | / | / | /
COc1cccc(-c2cc(C(F)(F)F)n3nc(C(=O)Nc4c(C)n(C)n(-c5ccccc5)c4=O)cc3n2)c1 | 100 | 105 | 99 | -7 | 96 | 109 | / | / | / | / | / | /
Cc1ccc(O)c(C(=O)CC(=O)c2ccccc2Cl)c1 | 111 | 51 | 74 | -12 | 69 | 51 | 104 | 102 | 99 | 109 | 97 | /
COc1ccccc1C(=O)NNC(=S)NC(=O)c1cccs1 | 108 | 125 | 186* | 14 | 122 | 126 | / | / | / | / | / | 0.2
CN(C)c1ncc(S(=O)(=O)c2ccc(Cl)cc2)c(-c2ccccc2)n1 | 101 | 96 | 105 | 1 | 93 | 100 | / | / | / | / | / | /
CCCCCCCCC/C(=N\O)c1ccccn1 | 104 | 84 | 228* | -3 | 104 | 87 | / | / | / | / | / | -0.2
COc1ccc(C2=CC3=C(Br)C(=O)C(C)(O)C(=O)C3=CO2)cc1 (stereo not drawn) | 117 | 42* | 98 | 28 | 57 | 14 | 125 | 150* | 34* | 160* | 24 | 3.2
COc1cc(N)ccc1C(=O)O | 102 | 97 | 99 | 0 | 104 | 106 | / | / | / | / | / | /
NSc1nc(N)c2nc(-c3ccccc3)c(-c3ccccc3)nc2n1 | 108 | 98 | 102 | 3 | 87 | 92 | / | / | / | / | / | /
COc1ccccc1-c1cc(C(=O)N2CCN(S(=O)(=O)c3ccc(C)cc3)CC2)[nH]n1 | 99 | 96 | 95 | -2 | 96 | 101 | / | / | / | / | / | /
CC(=O)c1c(C)[nH]c(C(=O)COC(=O)c2ccc(C)s2)c1C | 131 | 118 | 153* | 0 | 120 | 124 | 99 | 105 | 101 | 98 | 100 | /
CC(C)CCN1C(=O)c2ccc(C(=O)NCc3ccccn3)cc2C1=O | 173 | 71 | 164* | -4 | 127 | 114 | 111 | 128 | 100 | 115 | 103 | /
CCn1cc(C(=O)Nc2ccc(OC)c(S(=O)(=O)N3CCCCC3)c2)c(=O)c2ccc(C)nc21 | 175* | 107 | 158* | 0 | 138 | 113 | 96 | 102 | 102 | 97 | 103 | /
CCNC(=S)Nc1ccc2c(c1)oc1ccccc12 | 101 | 97 | 125 | 2 | 96 | 101 | / | / | / | / | / | /
O=C1NC(=O)C(=O)N1 | 95 | 96 | 130 | -2 | 88 | 89 | / | / | / | / | / | /
CC1=NN(c2nc3ccccc3[nH]2)C(=O)C1Cc1ccccc1 (stereo not drawn) | 97 | 58 | 87 | 5 | 69 | 57 | 123 | 141 | 76 | 85 | 75 | /
O=C1N(c2ccccc2C(F)(F)F)O[C@]1(c1ccccc1)C1CCCCC1 | 89 | 95 | 85 | 23 | 99 | 71 | 107 | 102 | 105 | 115 | 107 | -0.1
Cc1cccc(C(=O)NC(=S)Nc2cccc3nc(C)ccc23)c1 | 92 | 98 | 104 | 7 | 91 | 92 | / | / | / | / | / | /
NC(=O)C1CCN(C(=O)c2cc(Cl)c3c(c2)OCCO3)CC1 | 95 | 83 | 183* | -4 | 71 | 99 | 99 | 98 | 101 | 106 | 100 | /
COc1ccc2[nH]c3c(c2c1)CCNC3c1ccc([N+](=O)[O-])o1 (stereo not drawn) | 498* | 135 | 314* | i | 266* | 132 | 317* | 564* | 145 | 414* | 134 | /
CCCCN1CC(=O)N2[C@H](c3ccc(Cl)cc3)[C@@H]3C(=O)N(CC)C(=O)[C@@H]3[C@]2(C)C1=O | 98 | 94 | 128 | 7 | 77 | 83 | / | / | / | / | / | /
COc1cccc2sc(Nc3nc(-c4ccccn4)cs3)nc12 | 100 | 66 | 169* | -26 | 73 | 87 | / | / | / | / | / | 0.81
Cc1cc(C)n(CC(=O)NNC(=O)C2CC(=O)N(Cc3ccccc3Cl)C2)n1 (stereo not drawn) | 90 | ? | 95 | -1 | 86 | 95 | / | / | / | / | / | /
CCCCn1c(SCC(=O)N2CCCC2)nc2c1c(=O)n(C)c(=O)n2C | 100 | 99 | 97 | -5 | 101 | 96 | / | / | / | / | / | /
COc1ccc(C(=O)/C=C2/C(=O)Nc3ccccc32)c(OC)c1 | 87 | 94 | 137 | 11 | 80 | 88 | / | / | / | / | / | 0.1
CCCn1c(C)cc(C(=O)CN2C(=O)c3ccccc3C2=O)c1C | 135 | 61 | 100 | 4 | 93 | 96 | 96 | 103 | 100 | 99 | 99 | /
O=c1oc(-c2ccco2)nc2ccccc12 | 100 | 94 | 121 | -1 | 93 | 92 | / | / | / | / | / | /
Cc1noc(C)c1C(=O)Nc1ccc(N(C)C)cc1 | 99 | 94 | 85 | 2 | 162* | 102 | 100 | 100 | 100 | 102 | 103 | /

Compound activity from PubChem.
